Laboratory results taken from PubChem BioAssay AID588683 (Broad Institute, 2011).
Entries with a potency or affinity are not part of this list.

target: Kelch-like ECH-associated protein 1 (Homo sapiens) + Nuclear factor erythroid 2-related factor 2 (Homo sapiens) (UniProt Q14145+Q16236); experiment: disruptors of Keap1 binding to Nrf2 peptide – biochemical, fluorescence polarization, cherry-picked samples, dose response (AID 588683); details: plate reader; series mostly up to 26 µM; activity change, negative = inhibition: at the top concentration;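 also: Kelch domain of Keap1 binding a fluorescein-labelled 9mer Nrf2 peptide; more negative means stronger inhibition of peptide binding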
Sequence (Q14145 whole entry, looked up, the tested form may be a part): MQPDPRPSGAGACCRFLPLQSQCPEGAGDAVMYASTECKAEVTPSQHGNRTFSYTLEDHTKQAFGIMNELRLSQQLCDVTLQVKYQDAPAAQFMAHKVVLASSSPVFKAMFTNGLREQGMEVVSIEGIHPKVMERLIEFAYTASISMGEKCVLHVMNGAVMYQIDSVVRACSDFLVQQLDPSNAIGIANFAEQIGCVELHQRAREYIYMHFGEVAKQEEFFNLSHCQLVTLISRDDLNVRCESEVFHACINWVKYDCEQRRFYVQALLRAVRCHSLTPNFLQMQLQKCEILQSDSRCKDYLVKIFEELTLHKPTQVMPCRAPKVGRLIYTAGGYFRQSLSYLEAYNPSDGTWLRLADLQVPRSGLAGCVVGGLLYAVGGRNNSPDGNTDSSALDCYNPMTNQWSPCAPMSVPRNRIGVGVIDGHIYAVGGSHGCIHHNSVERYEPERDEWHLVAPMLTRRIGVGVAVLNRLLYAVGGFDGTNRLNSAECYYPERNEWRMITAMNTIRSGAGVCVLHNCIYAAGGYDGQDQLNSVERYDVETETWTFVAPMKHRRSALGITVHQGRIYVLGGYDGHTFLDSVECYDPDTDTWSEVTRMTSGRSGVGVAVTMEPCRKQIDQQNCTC
Sequence (Q16236 whole entry, looked up, the tested form may be a part): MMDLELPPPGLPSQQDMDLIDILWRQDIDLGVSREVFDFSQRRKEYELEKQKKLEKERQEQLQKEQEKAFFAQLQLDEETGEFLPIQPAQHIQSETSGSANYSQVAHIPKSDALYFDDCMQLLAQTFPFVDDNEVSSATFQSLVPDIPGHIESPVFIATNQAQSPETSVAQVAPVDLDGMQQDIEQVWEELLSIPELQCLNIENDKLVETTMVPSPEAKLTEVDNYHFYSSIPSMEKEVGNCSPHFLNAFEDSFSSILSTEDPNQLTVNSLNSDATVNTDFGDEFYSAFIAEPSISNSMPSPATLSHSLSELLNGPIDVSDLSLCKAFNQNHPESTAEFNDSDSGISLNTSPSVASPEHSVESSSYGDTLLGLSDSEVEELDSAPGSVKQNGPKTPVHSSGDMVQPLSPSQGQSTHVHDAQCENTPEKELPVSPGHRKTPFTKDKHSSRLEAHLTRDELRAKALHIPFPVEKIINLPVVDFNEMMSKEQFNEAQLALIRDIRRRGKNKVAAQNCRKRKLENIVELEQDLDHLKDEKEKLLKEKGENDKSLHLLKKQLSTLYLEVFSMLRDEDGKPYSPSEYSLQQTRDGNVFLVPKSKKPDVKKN

Activity change, negative = inhibition, inactive:
O=c1[nH]c(-[n+]2ccccc2)c(/C=N/NC([S-])=Nc2ccccc2)s1 -0.642%
CC(C(=O)O)N1C(=O)/C(=C/C=C/c2ccco2)SC1=S (stereo not drawn) 14.5%
CCOc1cccc(C2C(C(=O)c3ccc(C)o3)=C(O)C(=O)N2c2nccs2)c1 (stereo not drawn) -21.9%
Cn1nc(C(=O)NNC(=O)Cc2ccc(S(=O)(=O)N3CCOCC3)s2)c2ccccc2c1=O 0.832%
COc1ccc(C2c3ccc(O)cc3Oc3ncn(CCCO)c(=N)c32)cc1OC (stereo not drawn) -8.41%
O=C(COC(=O)c1cccnc1Cl)Nc1ccc(N2CCCCC2)cc1 -0.322%
CNC(=S)Nc1cccc(C(=O)OC)c1 1.38%
O=C(C1=NN(c2ccccc2)C2C(=O)N(c3ccccc3)C(=O)C12)c1ccccc1 (stereo not drawn) 13%
CCCCNC(=S)Nc1ccc(OC)nc1 -10.8%
CCOc1ccccc1C=C1SC(=S)NC1=O -1.41%
COc1ccc(C=Nc2cccnc2N)cc1 -5.56%
CC1CCN(c2ccc3c(c2)S(=O)(=O)c2ccccc2C3=O)CC1 24%
C=CCOC(=O)C1=C[C@H](c2csc3ccccc23)C[C@H](OCc2ccc(CO)cc2)O1 -4.86%
O=C1c2ccccc2-c2onc3ccc(Oc4ccccc4)c1c23 100%
O=S(=O)(O)c1ccc(O)c2cc(Nc3ccccc3)ccc12 -3.04%
CCN1CC=C2C(C#N)=C(N)C(C#N)(C#N)C(CCc3ccccc3)C2C1 (stereo not drawn) 5.09%
Cc1nc(-c2ccc(S(=O)(=O)N3CCCN(CCc4ccccc4)CC3)s2)cs1 -12.4%
O=S(=O)(Nc1ncccn1)c1ccc(NC(=S)NCc2cccnc2)cc1 -14.6%
O=C1c2cccc3c(N4CCCCC4)ccc(c23)C(=O)N1c1cccc(O)c1 38.4%
COc1[nH]c(/N=C/c2ccccc2)c(C#N)c1C#N 3.73%
COc1ccccc1NC(=O)C(C)OC(=O)C1COc2ccccc2O1 (stereo not drawn) -9.11%
Clc1ccc(C2=CC(c3ccco3)n3ncnc3N2)cc1 (stereo not drawn) -20.5%
COC(=O)c1cc(N2CCN(C)CC2)nc2ccccc12 -11.7%
CC(=O)Nc1c(N)c2ccccc2oc1=O -4.6%
C=CCn1c(=O)/c(=C/c2ccsc2)s/c1=C(\C#N)C(=O)NCCN1CCOCC1 -7.84%
CC(=O)Nc1ccc2c(c1)N(C(=O)CN(C)C)c1ccccc1CC2 -6.21%
CN(C)CCNC(=O)c1c(NC(=O)c2ccccc2)sc2c1CCCC2 -1.66%
CC1=CC(=C2N=C(c3ccccc3)OC2=O)C=C(C)O1 107%
CCCC1OC23CCCCC2C(C#N)(C#N)C1(C#N)C(=N)O3 (stereo not drawn) -1.32%
CCCC1C2CN(C(C)C)CC=C2C(C#N)=C(N)C1(C#N)C#N (stereo not drawn) 24.3%
CC1(C)CC(=O)C2=C(C1)OC(N)=C(C#N)C2c1cc2c(cc1[N+](=O)[O-])OCO2 (stereo not drawn) -12%
CCCC(=O)Nc1ccc(C(=O)NCCCn2ccnc2)cc1 9.53%
COc1cc2c3nnc(-c4ccc(F)cc4)c-3cn(Cc3ccccc3)c2cc1OC 124%
O=C(COC(=O)c1ccncc1)Nc1cccc2ccccc12 11.9%
O=C1NC(=O)/C(=C/c2ccccc2Cl)N1 -4.79%
CCN(CC)C(=O)C1c2ccccc2Oc2ccccc21 -5.67%
Cc1cccn2c(=O)c3cc(S(=O)(=O)c4ccccc4)c(=N)n(Cc4cccnc4)c3nc12 -9.58%
N/C(Cc1cccc2ccccc12)=N\O -1.95%
